According to PubChem BioAssay (Tox21):
“And” between values parts separate entries of the source, which are not always exact repeats. Equal entries are not always repeated. Records with an inconclusive call do not appear. A call without a number means that no potency is given here. More than one record can exist for a structure, and the calls need not agree. The source made the active and inactive calls. Unless noted, calls follow the shape of the dose curve; as a rule, active = well fitted curve in the direction sought with a large enough effect in the repeat runs; inconclusive = weak or mixed curves; inactive = no such curve, though single readings can be large; an effect the other way counts as inactive or inconclusive.

What was measured:
[1] = qHTS assay for small molecules that induce genotoxicity in human embryonic kidney cells expressing luciferase-tagged ATAD5 (AID 651632); also: nearly all actives have a fitted effect of over 15% in size; also: potency is read from the fitted curve at half-maximal effect
Outline: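 Reporter cells (HEK293T) express luciferase-tagged ATAD5, a protein that accumulates after DNA damage. Treat 16 hr at 37C/5% CO2, add Amplite, wait 30 min at RT, and read luminescence.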

[2] = qHTS assay for small molecule agonists of the p53 signaling pathway - cell viability (AID 651633; calls by dose curve; also: nearly all actives have a fitted effect of over 30% in size; also: potency is read from the fitted curve at half-maximal effect)
Outline: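 Viability counter-read: CellTiter-Glo luminescence (30 min, room temperature) in the same p53RE-bla plates. These plates had been exposed to compounds for 16 h at 37 C.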

[3] = qHTS assay for small molecules that induce genotoxicity in human embryonic kidney cells expressing luciferase-tagged ATAD5 - cell viability (AID 651634; calls by dose curve; also: nearly all actives have a fitted effect of over 25% in size; also: potency is read from the fitted curve at half-maximal effect)
Outline: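 Seeding of 2,000 HEK293T ATAD5-luciferase cells per well preceded pin-tool compound transfer. Plates sat 15.5 hr at 37C under 5% CO2, then fluorescence was read after 30 min with CellTiter-Fluor.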

[4] = qHTS assay for small molecule disruptors of the mitochondrial membrane potential - cell viability (AID 720634; calls by dose curve; also: nearly all actives have a fitted effect of over 20% in size; also: potency is read from the fitted curve at half-maximal effect)
Outline: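 Measuring cytotoxicity alongside mitochondrial potential, the screen quantified ATP by luminescence in HepG2 cells after 1 hr compound incubation and a 30 min room-temperature CellTiter-Glo step.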

[5] = qHTS assay for small molecule disruptors of the mitochondrial membrane potential (AID 720635); also: potency is read from the fitted curve at half-maximal effect
Outline: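 Mitochondrial membrane potential tracked with Mito-MPS dye, red aggregates (ex 540/em 590 nm) against green monomers (ex 490/em 535 nm). Compound treatment 1 hr at 37C, dye 30 min in HepG2.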

[6] = qHTS assay to test for compound auto fluorescence at 535 nm (green) in HepG2 cells (AID 720675); also: potency is read from the fitted curve at half-maximal effect
[7] = qHTS assay to test for compound auto fluorescence at 590 nm (red) in HEK293 cells (AID 720679)
Outline: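 Plates of HEK293 cells (10% dialyzed FBS) are treated with 23 nL compound or DMSO vehicle after a 4-5 hr attachment period, incubated overnight at 37C, and read for red fluorescence at 540/590nm.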

[8] = qHTS assay to test for compound auto fluorescence at 590 nm (red) in HepG2 cells (AID 720674)
Outline: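 Red autofluorescence (Ex/Em 540/590 nm, Rose Bengal sodium equivalents) was measured in HepG2 cells, 2,000 per well in MEM plus 10% FBS, plated overnight at 37 C. Readings were taken 1 hr after adding 23 nL compound or DMSO, at 37 C and 5% CO2.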

[9] = qHTS assay to test for compound auto fluorescence at 460 nm (blue) in HEK293 cells (AID 720678)
Outline: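 After cell attachment (4-5 hr, 37C), compounds were pinned onto HEK293 monolayers in 10% dialyzed FBS medium. The blue channel (405/460 nm) was read following overnight culture. Equivalency was calculated against triamterene.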

Row | SMILES | Potency [1] | Potency [2] | Potency [3] | Potency [4] | Potency [5] | Potency [6] | outcome [7] | fluorescence, relative to Rose Bengal [8] | fluorescence, % of fluorescein control [6] | fluorescence, % of triamterene [9] | fluorescence, % of fluorescent control [7] | outcome [8] | Potency [9]
1 | c1cc[n+]2c(c1)-c1cccc[n+]1CC2 | inactive | inactive | inactive | inactive | inactive | inactive | inactive | – | – | – | – | – | –
2 | COc1c2c(cc3c1OCO3)CCN(C)C2 | inactive | inactive | inactive | inactive | – | – | – | 0.142% [at 18.6 µM] (inactive) | -0.0459% [at 18.6 µM] (inactive) | 0.0083% [at 18.6 µM] (inactive) | -0.0835% [at 18.6 µM] (inactive) | – | –
3 | [O]=[Cr](=[O])([OH])[O][Cr](=[O])(=[O])[OH] | inactive | 19.5 µM (active) [middle of 4 runs] | – | inactive and 27.6 µM (active) and 30.6 µM (active) | inactive and 13.8 µM (active) and 27.3 µM (active) | inactive | inactive | – | – | – | – | inactive | inactive
4 | O=C(N[C@H]1N=C(c2ccccc2F)c2cccc3c2N(CC3)C1=O)c1cc2ccccc2[nH]1 | inactive | inactive | inactive | inactive | – | inactive | inactive | – | – | – | – | inactive | inactive
5 | COP(=O)(OC)O/C(=C\Cl)c1cc(Cl)c(Cl)cc1Cl | inactive | inactive | – | inactive | – | inactive | inactive | – | – | – | – | inactive | –
6 | O=S1(=O)OCC2C(CO1)C1(Cl)C(Cl)=C(Cl)C2(Cl)C1(Cl)Cl (stereo not given) | inactive | inactive | inactive | – | 13.7 µM (active) | inactive | inactive | – | – | – | – | – | inactive
7 | Cc1cc2c3c(c1)C(c1ccccc1)=N[C@@H](NC(=O)c1ccncc1)C(=O)N3CC2 | inactive | inactive | inactive | inactive | – | inactive | inactive | – | – | – | – | inactive | inactive
8 | CCCCCCCc1ccc(O)cc1 | inactive | inactive | inactive | – | 7.7 µM (active) | inactive | inactive | – | – | – | – | inactive | inactive
9 | FC(F)C(F)(F)OCC(Cn1cncn1)c1ccc(Cl)cc1Cl (stereo not given) | inactive | inactive | – | – | 48.3 µM (active) | inactive | inactive | – | – | – | – | inactive | –
10 | O=C(NC(=O)c1c(F)cccc1F)Nc1ccc(Oc2ccc(C(F)(F)F)cc2Cl)cc1F | inactive | inactive | inactive | – | – | inactive | inactive | – | – | – | – | inactive | inactive
11 | Nc1nc(N)c(N)c(N)n1 | inactive | inactive | inactive | inactive | 8.68 µM (active) | 31.6 µM (active) | inactive | – | – | – | – | – | –
12 | Nc1ccc(N=Nc2ccccc2)cc1 | 13.7 µM (active) | inactive | 41.6 µM (active) | – | – | inactive | inactive | – | – | – | – | inactive | inactive
13 | CCC(C)c1cccc(C(C)CC)c1O (stereo not given) | inactive | – | inactive | inactive | 13.7 µM (active) | inactive | inactive | – | – | – | – | inactive | inactive
14 | Brc1cccc(-c2ccccc2)c1 | inactive | inactive | inactive | inactive | 0.436 µM (active) | inactive | inactive | – | – | – | – | – | –
15 | Cc1cnc2c(C(=O)O)c(Cl)ccc2c1 | inactive | inactive | inactive | inactive | – | inactive | inactive | – | – | – | – | inactive | inactive
16 | c1ccc2nc(N3CCNCC3)ccc2c1 | inactive | inactive | inactive | inactive | – | inactive | inactive | – | – | – | – | – | inactive
17 | CCCCN(CCCC)C(=S)[S-].CCCCN(CCCC)C(=S)[S-].[Ni+2] | inactive | inactive | inactive | inactive | – | inactive | inactive | – | – | – | – | inactive | inactive
18 | Fc1ccc(C(OCCN2CCN(CCCc3ccccc3)CC2)c2ccc(F)cc2)cc1 | inactive | 26.6 µM (active) | 29.8 µM (active) | inactive | – | inactive | inactive | – | – | – | – | inactive | inactive
19 | CCN1CCC2(CC1)COc1cc3c(cc12)N(C(=O)c1ccc(-c2ccc(-c4nnc(C)o4)cc2C)cc1)CC3 | inactive | 56.4 µM (active) | 56.4 µM (active) | – | 7.96 µM (active) | inactive | inactive | – | – | – | – | inactive | inactive
20 | ClC1(Cl)C2(Cl)C3(Cl)C4(Cl)C(Cl)(Cl)C5(Cl)C3(Cl)C1(Cl)C5(Cl)C24Cl (stereo not given) | inactive | inactive | inactive | inactive | – | inactive | inactive | – | – | – | – | inactive | inactive
21 | COC(=O)c1cc(Oc2ccc(Cl)cc2Cl)ccc1[N+](=O)[O-] | inactive | inactive | inactive | – | – | inactive | inactive | – | – | – | – | inactive | inactive
22 | Nc1c(Cl)c(Cl)c(Cl)c(Cl)c1Cl | inactive | inactive | inactive | – | – | inactive | inactive | – | – | – | – | inactive | inactive
23 | CSC(=O)c1c(C(F)F)nc(C(F)(F)F)c(C(=O)SC)c1CC(C)C | inactive | inactive | inactive | – | – | inactive | inactive | – | – | – | – | inactive | inactive
